FGF22 binding = shifts melting point of recombinant human FGF22. recombinant FGF22 thermal shift, SYPRO orange fluorescence; percent of sucrose octasulfate shift, DMSO zero. Q9HCT0. AID 651658. activity (Tm shift, normalised), % at 9.99 µM. hit rate 1.5% among 340,000;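 active = mean Tm shift, scaled 0 neutral to 100 positive control, at about 1.3% or above, every replicate too, limit read from the data; inconclusive = no clear call, values can overlap the other calls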
Target sequence (Q9HCT0 whole entry, looked up): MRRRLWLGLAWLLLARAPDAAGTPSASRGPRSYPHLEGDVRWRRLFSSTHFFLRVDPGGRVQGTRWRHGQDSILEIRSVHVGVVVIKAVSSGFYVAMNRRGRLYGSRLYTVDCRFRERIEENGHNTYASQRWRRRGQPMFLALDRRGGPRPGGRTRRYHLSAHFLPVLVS
Vif inh = blocks HIV Vif function; hit rate 0.35% among 340,000; AID 602346; inhibition, % at 7.49 µM; HEK293T cells, Vif self-association by quenched fluorescence, imaging, 24 h; in the data active = inhibition above about 50%, passing the limit was not always enough; inconclusive = no clear call, values can overlap the other calls; inactive = below about 31%
F508del corr = correctors of CFTR F508del function in bronchial epithelial cells | CFBE cells, YFP halide quenching; stimulated with forskolin plus potentiator P3; % fluorescence drop versus neutral controls | activity (quench increase), % at 7.58 µM | hit rate 0.36% among 350,000 | AID 720511;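 active = mean added fluorescence quench of at least 8% versus neutral control, with both replicates also reaching 8%; inconclusive = only one of the mean or replicate conditions met; inactive = mean below 8% and not both replicates reaching 8%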;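 note: cells transiently co-express mutant CFTR-F508del with the halide-sensitive YFP; corrector assay measuring rescue of mutant channel to the surface after 24 h compound exposure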
* = called active by the depositor; ! = not confirmed by another sample. A selection: hits, their analogues and other compounds. The true share with any hit is near 1.7%.

C[C@H](O)C#Cc1cnc2c(c1)C(=O)N([C@@H](C)CO)C[C@H](C)[C@H](CN(C)C(=O)c1ccccc1F)O2 was read as FGF22 binding 0.5 and F508del corr 3.5.
Screening O=C(CCCCCn1c(=S)[nH]c2ccc(N3CCOCC3)cc2c1=O)NCc1ccccc1Cl returned FGF22 binding 0.0, Vif inh active and F508del corr -1.3.
`CNC[C@H]1Oc2ccc(NC(=O)CCC(F)(F)F)cc2C(=O)N([C@@H](C)CO)C[C@@H]1C` gave FGF22 binding -0.2 and F508del corr 0.1.
Screening C[C@@H]1CCCCO[C@@H](CN(C)C(=O)c2ccncc2)[C@H](C)CN([C@H](C)CO)C(=O)c2cc(NC(=O)CCC(F)(F)F)ccc2O1 returned FGF22 binding 0.0 and F508del corr 0.8.
`O=C(Nc1ccccc1)C1Cc2c(-c3ccc(Cl)cc3)ccnc2O1` (configuration not stated) gave FGF22 binding 0.2, Vif inh -11.5 and F508del corr 1.8.
For COc1cc(NC(=O)CSc2nnc3ccccn23)cc(OC)c1 the results were FGF22 binding 0.0, Vif inh -4.9 and F508del corr -0.9.
Cc1ccc(C(=O)NCC(=O)OCC(=O)c2ccc3c(c2)NC(=O)CO3)cc1 was read as Vif inh -1.3 and F508del corr -0.5.
For O=C(Cn1nnc(-c2ccccc2)n1)N1CCN(c2ccc(F)cc2)CC1 the results were FGF22 binding 42.9*, Vif inh 3.2 and F508del corr -0.1.
`CO[C@@H]1CC[C@@H]2CCN(C)C(=O)C[C@@H](c3ccccc3)CN(C)C(=O)c3cc(C#N)ccc3OC[C@H]1O2` gave FGF22 binding 0.0.
Screening Cc1ccc(CNC(=O)C2CC(c3cccc(F)c3)=NO2)cc1 (configuration not stated) returned FGF22 binding 0.1, Vif inh 2.1 and F508del corr -1.4.
COc1ccc(C2CC(c3ccncc3)=NN2c2ccc(S(N)(=O)=O)cc2)cc1 (configuration not stated) was read as Vif inh 93.0* and F508del corr 4.3.
`CN(C)CC(=O)N[C@@H]1CC[C@@H](CCn2cc(C3CCCC3)nn2)O[C@H]1CO` gave FGF22 binding -0.1 and F508del corr 2.6.
For O=C(C[C@H]1C[C@@H]2c3cc(NC(=O)Nc4ccccc4)ccc3O[C@@H]2[C@H](CO)O1)NCc1cccnc1 the results were FGF22 binding 0.0 and F508del corr -3.4.
For COc1ccc(C(=O)C=Cc2ccc3c(c2)OCO3)cc1OC the results were FGF22 binding -0.1, Vif inh -1.4 and F508del corr 2.0.
Screening CC(C)NC(=O)N(C)C[C@@H]1Oc2ncc(-c3ccc(C(=O)N(C)C)cc3)cc2C(=O)N([C@H](C)CO)C[C@@H]1C returned FGF22 binding 0.0 and F508del corr -0.9.
`CNc1cncc(-c2cc(OC)ccc2OC)n1` gave FGF22 binding 0.4, Vif inh -10.2 and F508del corr 1.8.
O=C(NC(=O)c1cccc(F)c1)Nc1nc(-c2ccc(F)cc2)cc(C(F)(F)F)n1 was read as FGF22 binding 43.8*, Vif inh -1.6 and F508del corr 1.4.
O=C(NCc1cn(-c2ccccc2)nc1-c1ccccc1)c1cccc([N+](=O)[O-])c1 was read as FGF22 binding 43.1*, Vif inh -3.5 and F508del corr 4.3.
For O=C(C[C@@H]1C=C[C@@H](NS(=O)(=O)c2ccccc2)[C@H](CO)O1)NCc1ccccc1F the results were FGF22 binding -0.1 and F508del corr -0.5.
Screening CCC(=O)c1c[nH]c(C(=O)N2CCN(c3ccccc3)CC2)c1 returned FGF22 binding 42.9*, Vif inh 2.2 and F508del corr 2.5.
For CC(=O)Nc1ccc(S(=O)(=O)Nc2cccc(-c3csc(C)n3)c2)cc1 the results were FGF22 binding 42.4, Vif inh -13.1 and F508del corr 0.0.
`Cc1cccc(N2CCN(C(=O)c3cccc(N4C(=O)C5C6C=CC(C6)C5C4=O)c3)CC2C)c1` (configuration not stated) gave FGF22 binding 0.0, Vif inh -3.1 and F508del corr -1.8.
For O=C1CN(C(=O)/C=C/c2ccco2)c2ccccc2N1 the results were FGF22 binding 44.2*, Vif inh -0.5 and F508del corr -0.7.
For COc1ccc2c3c([nH]c2c1)[C@H](CO)N(C(=O)C1CC1)CC31CCN(C)CC1 the results were FGF22 binding 0.0 and F508del corr 0.6.
For COc1cccc(-c2ccc(C3[C@@H]4CN(S(=O)(=O)c5cccc(OC)c5)C[C@H]3N4)cc2)c1 (some centres not stated) the results were F508del corr 21.4*!.
O=C(C[C@@H]1CC[C@@H](NC(=O)CC2CC2)[C@@H](CO)O1)NCc1ccccc1 was read as F508del corr -0.8.

From PubChem BioAssay
